From the supplement of paper PMC7411054
Where a name gives a salt, the structure may show the parent alone.

Columns and labels:
Details in all cases: treatment time: 24 h
[1] = system: A549-ACTB-RAB5A; experiment: lowest phenotypically active concentration; higher = less potent
Procedure, shortened: (§1)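 Live-cell features were measured per well and normalised to solvent control wells after fifteen gene-edited A549, HepG2 and WPMY1 reporter lines had been treated for 24 h at 0.3, 1, 3 or 9 µM in four wells each. A condition was deviating when ≥3 of 4 wells sat beyond the 95th percentile of control Euclidean distances. It was reproducible when the median replicate Pearson correlation exceeded the 95th percentile of non-replicates. Phenotypic activity demanded both.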

[2] = system: A549-CANX-COX4; experiment: as above
Procedure, shortened: as §1

[3] = system: A549-GM130-SQSTM1; experiment: as above
Procedure, shortened: as §1

[4] = system: A549-TP53BP1-CLTA; experiment: as above
Procedure, shortened: as §1

[5] = system: A549-TUBA1B-RELA; experiment: as above
Procedure, shortened: as §1

[6] = system: HepG2-GM130-SQSTM1; experiment: as above
Procedure, shortened: as §1

[7] = system: A549-ACTB-RAB5A; experiment: phenotypically active (imaging signature differs from DMSO and reproducible) at any of 0.3-9 uM (binary (1 = active, 0 = inactive)); higher = active
Procedure, shortened: as §1

[8] = system: A549-CANX-COX4; experiment: as above
Procedure, shortened: as §1

[9] = system: A549-GM130-SQSTM1; experiment: as above
Procedure, shortened: as §1

[10] = system: A549-TP53BP1-CLTA; experiment: as above
Procedure, shortened: as §1

[11] = system: A549-TUBA1B-RELA; experiment: as above
Procedure, shortened: as §1

[12] = system: HepG2-ACTB-RAB5A; experiment: as above
Procedure, shortened: as §1

[13] = system: HepG2-CANX-COX4; experiment: as above
Procedure, shortened: as §1

[14] = system: HepG2-GM130-SQSTM1; experiment: as above
Procedure, shortened: as §1

[15] = system: HepG2-TP53BP1-CLTA; experiment: as above
Procedure, shortened: as §1

[16] = system: HepG2-TUBA1B-RELA; experiment: as above
Procedure, shortened: as §1

[17] = system: WPMY1-CANX-COX4; experiment: as above
Procedure, shortened: as §1

[18] = system: WPMY1-GM130-SQSTM1; experiment: as above
Procedure, shortened: as §1

[19] = system: WPMY1-TP53BP1-CLTA; experiment: as above
Procedure, shortened: as §1

[20] = system: WPMY1-TUBA1B-RELA; experiment: as above
Procedure, shortened: as §1

Row | Structure (SMILES) | lowest phenotypically active concentration [1] [µM] | lowest phenotypically active concentration [2] [µM] | lowest phenotypically active concentration [3] [µM] | lowest phenotypically active concentration [4] [µM] | lowest phenotypically active concentration [5] [µM] | lowest phenotypically active concentration [6] [µM] | phenotypically active [7] | phenotypically active [8] | phenotypically active [9] | phenotypically active [10] | phenotypically active [11] | phenotypically active [12] | phenotypically active [13] | phenotypically active [14] | phenotypically active [15] | phenotypically active [16] | phenotypically active [17] | phenotypically active [18] | phenotypically active [19] | phenotypically active [20]
1 | CN1CCN(c2ccc(OC(F)(F)F)c(Nc3ncc4c(n3)-c3c(c(C(N)=O)nn3CCO)CC4)c2)CC1 | ≤ 0.3 | ≤ 0.3 | ≤ 0.3 | ≤ 0.3 | ≤ 0.3 | ≤ 0.3 | 1 (active) | 1 (active) | 1 (active) | 1 (active) | 1 (active) | 1 (active) | 1 (active) | 1 (active) | 1 (active) | 1 (active) | 1 (active) | 1 (active) | 1 (active) | 1 (active)
2 | O=C(NCCCNc1nc(Nc2cccc(NC(=O)N3CCCC3)c2)ncc1I)c1cccs1 | 1 | 3 | 3 | 3 | 3 | 3 | 1 (active) | 1 (active) | 1 (active) | 1 (active) | 1 (active) | 1 (active) | 1 (active) | 1 (active) | 1 (active) | 1 (active) | 1 (active) | 1 (active) | 1 (active) | 1 (active)
3 | Cc1c(C(=O)N2CCOc3ccc(-c4ccc(N)nc4)cc3C2)ccc(S(C)(=O)=O)c1F | 1 | 3 | 3 | 3 | 1 | 3 | 1 (active) | 1 (active) | 1 (active) | 1 (active) | 1 (active) | 1 (active) | 1 (active) | 1 (active) | 1 (active) | 1 (active) | 1 (active) | 1 (active) | 1 (active) | 1 (active)
4 | C[C@@H](N)[C@H]1CC[C@H](C(=O)Nc2ccncc2)CC1 | 3 | 9 | 9 | 3 | 9 | 1 | 1 (active) | 1 (active) | 1 (active) | 1 (active) | 1 (active) | 1 (active) | 1 (active) | 1 (active) | 1 (active) | 1 (active) | 1 (active) | 1 (active) | 1 (active) | 1 (active)
5 | COc1ccc(S(=O)(=O)N(C(C)=O)c2ccccc2/C=C/c2cc[n+]([O-])cc2)cc1 | 1 | 3 | ≤ 0.3 | 3 | ≤ 0.3 | 3 | 1 (active) | 1 (active) | 1 (active) | 1 (active) | 1 (active) | 1 (active) | 1 (active) | 1 (active) | 1 (active) | 1 (active) | 1 (active) | 1 (active) | 1 (active) | 1 (active)
6 | COc1cc(C(=O)NC2CCN(C)CC2)c(F)cc1Nc1ncc2c(n1)N(C1CCCC1)CC(F)(F)C(=O)N2C [TAK 960 hydrochloride] | ≤ 0.3 | ≤ 0.3 | ≤ 0.3 | ≤ 0.3 | ≤ 0.3 | ≤ 0.3 | 1 (active) | 1 (active) | 1 (active) | 1 (active) | 1 (active) | 1 (active) | 1 (active) | 1 (active) | 1 (active) | 1 (active) | 1 (active) | 1 (active) | 1 (active) | 1 (active)
7 | NC(=O)Nc1sc(-c2ccc(F)cc2)cc1C(N)=O | 3 | 3 | 3 | 9 | 3 | 9 | 1 (active) | 1 (active) | 1 (active) | 1 (active) | 1 (active) | 1 (active) | 1 (active) | 1 (active) | 1 (active) | 1 (active) | 1 (active) | 1 (active) | 1 (active) | 1 (active)
8 | C[C@@H]1COCCN1c1cc(C2(S(C)(=O)=O)CC2)nc(-c2cccc3[nH]ccc23)n1 | ≤ 0.3 | 1 | ≤ 0.3 | ≤ 0.3 | 1 | 1 | 1 (active) | 1 (active) | 1 (active) | 1 (active) | 1 (active) | 1 (active) | 1 (active) | 1 (active) | 1 (active) | 1 (active) | 1 (active) | 1 (active) | 1 (active) | 1 (active)
9 | CC[C@]1(O)C[C@@H]2CN(CCc3c([nH]c4ccccc34)[C@@](C(=O)OC)(c3cc4c(cc3OC)N(C=O)[C@H]3[C@@](O)(C(=O)OC)[C@H](OC(C)=O)[C@]5(CC)C=CCN6CC[C@]43[C@@H]65)C2)C1 [vincristine] | ≤ 0.3 | ≤ 0.3 | ≤ 0.3 | ≤ 0.3 | ≤ 0.3 | ≤ 0.3 | 1 (active) | 1 (active) | 1 (active) | 1 (active) | 1 (active) | 1 (active) | 1 (active) | 1 (active) | 1 (active) | 1 (active) | 1 (active) | 1 (active) | 1 (active) | 1 (active)
10 | COc1cc(C)c(Sc2cnc(NC(=O)c3ccc(CNC(C)C(C)(C)C)cc3)s2)cc1C(=O)N1CCN(C(C)=O)CC1 (stereo not given) | 1 | 9 | 3 | 9 | 1 | 3 | 1 (active) | 1 (active) | 1 (active) | 1 (active) | 1 (active) | 1 (active) | 1 (active) | 1 (active) | 1 (active) | 1 (active) | 1 (active) | 1 (active) | 1 (active) | 1 (active)
11 | CC[C@@H]1C(=O)N(C)c2cnc(Nc3ccc(C(=O)NC4CCN(C)CC4)cc3OC)nc2N1C1CCCC1 | ≤ 0.3 | ≤ 0.3 | 1 | ≤ 0.3 | ≤ 0.3 | ≤ 0.3 | 1 (active) | 1 (active) | 1 (active) | 1 (active) | 1 (active) | 1 (active) | 1 (active) | 1 (active) | 1 (active) | 1 (active) | 1 (active) | 1 (active) | 1 (active) | 1 (active)
